Inconclusive results are not listed. Some compounds were tested as several samples or in several runs, with calls that do not always agree. The source made the active and inactive calls. The call rests on the fitted dose curve.
assay: p53 small molecule agonists, cell-based qHTS assay with human liver microsomes: qHTS cell viability counter screen (AID 1963579); conditions: p53RE-bla HCT-116 viability, ATP luminescence, 16 h, HLM; series mostly up to 66 µM; activity change, negative = cytotoxicity: at the top concentration
Procedure, shortened: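 Tox21 library compounds, delivered from DMSO stocks, were tested on p53RE-bla cells together with 0.5 mg/mL human liver microsomes and 0.5 mg/mL NADPH (final) over 16 h at 37 C; CellTiter-Glo luminescence served as the cytotoxicity measure.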
Further: nearly all actives have a fitted effect of over 45% in size.
On the % scale 0 is the no-effect control and ±100 the full control effect; potency means the concentration at half of the fitted maximal effect.

Row | Compound | activity change, negative = cytotoxicity | Potency
1 | S=C=NCCc1ccccc1 | 0.677% (inactive) | –
2 | Clc1cc(Cl)c(-c2cc(Cl)c(Cl)cc2Cl)cc1Cl | -0.152% [at 30.3 µM] (inactive) | –
3 | CC1=C2C[C@H]3[C@@H](CC=C4C[C@@H](O)CC[C@@]43C)[C@@H]2CC[C@]12O[C@@H]1C[C@H](C)CN[C@H]1[C@H]2C | 14.3% [at 30.3 µM] (inactive) | –
4 | Cc1nc2ccccc2c(=O)n1-c1ccccc1Cl | 11.8% (inactive) | –
5 | ClC1=C(Cl)[C@]2(Cl)[C@H]3[C@H]([C@@H]4C=C[C@H]3C4)[C@@]1(Cl)C2(Cl)Cl | – | inactive
6 | CC(C)[C@@H](C(=O)O[C@@H](C#N)c1cccc(Oc2ccccc2)c1)c1ccc(Cl)cc1 | – | inactive
7 | O=C(Cl)c1ccc(Cl)cc1 | 5.31% (inactive) | –
8 | CCCCOCN(C(=O)CCl)c1c(CC)cccc1CC | -12% (inactive) | –
9 | Nc1ccc([N+](=O)[O-])cc1Cl | -0.646% (inactive) | –
10 | CCCCP(CCCC)CCCC | 0.028% (inactive) | –
11 | CC(C)c1c(CN(C)C(C)Cc2ccccc2)n(C)n(-c2ccccc2)c1=O (stereo not given) | -0.0218% [at 30.3 µM] (inactive) | –
12 | C[C@]12C/C(=C/O)C(=O)C[C@@H]1CC[C@@H]1[C@@H]2CC[C@@]2(C)[C@H]1CC[C@]2(C)O | – | 36.7 µM (active) and inactive
13 | ClC1=C(Cl)[C@]2(Cl)[C@H]3[C@H]([C@H]4C=C[C@H]3C4)[C@@]1(Cl)C2(Cl)Cl | -1.09% (inactive) | –
14 | COC(=O)C(c1ccccc1)C1CCCCN1 (stereo not given) | 0.695% (inactive) | –
15 | CC(=O)[O-].CC(=O)[O-].O.O.[Cd+2] | 10.9% (inactive) | –
16 | CN1C(=O)[C@@H](NC(=O)c2cc3ccccc3[nH]2)N=C(c2ccccc2)c2ccccc21 | -15.2% [at 30.3 µM] (inactive) | –
17 | CCO[C@H]1O[C@@H]2OC3(C)CC[C@H]4[C@H](C)CC[C@@H]([C@H]1C)[C@@]24OO3 | 1.29% [at 30.3 µM] (inactive) | –
18 | O=NN(CCO)CCO | -1.02% (inactive) | –
19 | CCOC(=O)C(Cl)Cc1cc(-n2nc(C)n(C(F)F)c2=O)c(F)cc1Cl (stereo not given) | 0.705% (inactive) | –
20 | C[C@H]1O[C@@H](O[C@H]2[C@@H](O)C[C@H](O[C@H]3[C@@H](O)C[C@H](O[C@H]4CC[C@@]5(C)[C@H](CC[C@@H]6[C@@H]5CC[C@]5(C)[C@@H](C7=CC(=O)OC7)CC[C@]65O)C4)O[C@@H]3C)O[C@@H]2C)C[C@H](O)[C@@H]1O | – | 46.1 nM (active) and inactive

Row | Compound | activity change, negative = cytotoxicity | Potency
21 | [O-][Br+2]([O-])O | 1.62% [at 30.3 µM] (inactive) | –
22 | C[C@@H]1C[C@@H]([C@H](O)CC2CC(=O)NC(=O)C2)C(=O)[C@@H](C)C1 | – | inactive
23 | Nc1c(Cl)c(F)nc(OCC(=O)O)c1Cl | 0.242% (inactive) | –
24 | OC(Cc1ccccc1Cl)(Cn1[nH]cnc1=S)C1(Cl)CC1 (stereo not given) | -3.62% (inactive) | –
25 | N#CC(C#N)=C(C#N)C#N | -6.44% (inactive) | –
26 | CC1COC(Cn2cncn2)(c2ccc(Oc3ccc(Cl)cc3)cc2Cl)O1 (stereo not given) | -7.86% (inactive) | –
27 | CC1CCCC1 | -3.9% (inactive) | –
28 | COCC(C)N(C(=O)CCl)c1c(C)csc1C (stereo not given) | 0.801% (inactive) | –
29 | N[C@@H](Cc1ccc(Oc2cc(I)c(O)c(I)c2)c(I)c1)C(=O)O | 1.99% [at 30.3 µM] (inactive) | –
30 | CCOc1cc(Oc2ccc(C(F)(F)F)cc2Cl)ccc1[N+](=O)[O-] | – | inactive
31 | CC(Cc1ccccc1)NCCn1cnc2c1c(=O)n(C)c(=O)n2C (stereo not given) | 0.429% (inactive) | –
32 | Cc1ccc([N+](=O)[O-])[c]2c1[O][Hg]2 | – | 15.8 µM (active)
33 | CC1(C)C(C(=O)OC(C#N)c2cccc(Oc3ccccc3)c2)C1(C)C (stereo not given) | -5.04% (inactive) | –
34 | C=C(C)C(=O)[O][Sn]([CH2]CCC)([CH2]CCC)[CH2]CCC | – | 14.5 µM (active)
35 | CCCN(CC1CC1)c1c([N+](=O)[O-])cc(C(F)(F)F)cc1[N+](=O)[O-] | -0.373% (inactive) | –
36 | COc1ccc(Cc2nccc3cc(OC)c(OC)cc23)cc1OC | -29.4% [at 30.3 µM] (inactive) | –
37 | COC1=CC(=O)O[C@@H](/C=C/c2ccc3c(c2)OCO3)C1 | 3.15% (inactive) | –
38 | Brc1ccc(Oc2ccc(Br)cc2Br)c(Br)c1 | -4.3% (inactive) | –
39 | CC(C)N1C(=O)N(c2ccccc2)CSC1=NC(C)(C)C | -0.603% (inactive) | –
40 | COC(=O)COc1ccc(Cl)cc1Cl | -5.53% (inactive) | –

assay: p53 small molecule agonists, cell-based qHTS assay with rat liver microsomes: qHTS cell viability counter screen (AID 1963580); conditions: p53RE-bla HCT-116 + rat microsomes, ATP viability, 16 h; series mostly up to 66 µM; activity change, negative = cytotoxicity: at the top concentration
Procedure, shortened: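 HCT-116 p53RE-bla, 4,000 cells/well, 5 h pre-incubation; cpd + rat liver microsomes 0.5 mg/mL + NADPH 0.5 mg/mL (final); 16 h, 37 C; CellTiter-Glo, 30 min RT; luminescence.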

Row | Compound | activity change, negative = cytotoxicity | Potency
41 | S=C=NCCc1ccccc1 | -1.85% (inactive) | –
42 | Clc1cc(Cl)c(-c2cc(Cl)c(Cl)cc2Cl)cc1Cl | -0.739% [at 30.3 µM] (inactive) | –
43 | CC1=C2C[C@H]3[C@@H](CC=C4C[C@@H](O)CC[C@@]43C)[C@@H]2CC[C@]12O[C@@H]1C[C@H](C)CN[C@H]1[C@H]2C | 1.6% [at 30.3 µM] (inactive) | –
44 | Cc1nc2ccccc2c(=O)n1-c1ccccc1Cl | 1.92% (inactive) | –
45 | ClC1=C(Cl)[C@]2(Cl)[C@H]3[C@H]([C@@H]4C=C[C@H]3C4)[C@@]1(Cl)C2(Cl)Cl | – | inactive
46 | CC(C)[C@@H](C(=O)O[C@@H](C#N)c1cccc(Oc2ccccc2)c1)c1ccc(Cl)cc1 | – | inactive
47 | O=C(Cl)c1ccc(Cl)cc1 | -4.68% (inactive) | –
48 | CCCCOCN(C(=O)CCl)c1c(CC)cccc1CC | -6.56% (inactive) | –
49 | Nc1ccc([N+](=O)[O-])cc1Cl | 0.68% (inactive) | –
50 | CCCCP(CCCC)CCCC | 5.59% (inactive) | –
51 | CC(C)c1c(CN(C)C(C)Cc2ccccc2)n(C)n(-c2ccccc2)c1=O (stereo not given) | 0.31% [at 30.3 µM] (inactive) | –
52 | C[C@]12C/C(=C/O)C(=O)C[C@@H]1CC[C@@H]1[C@@H]2CC[C@@]2(C)[C@H]1CC[C@]2(C)O | 1.63% [at 30.3 µM] (inactive) | –
53 | ClC1=C(Cl)[C@]2(Cl)[C@H]3[C@H]([C@H]4C=C[C@H]3C4)[C@@]1(Cl)C2(Cl)Cl | -29.3% (inactive) | –
54 | COC(=O)C(c1ccccc1)C1CCCCN1 (stereo not given) | 3.4% (inactive) | –
55 | CC(=O)[O-].CC(=O)[O-].O.O.[Cd+2] | -0.0859% (inactive) | –
56 | CN1C(=O)[C@@H](NC(=O)c2cc3ccccc3[nH]2)N=C(c2ccccc2)c2ccccc21 | 0.0561% [at 30.3 µM] (inactive) | –
57 | CCO[C@H]1O[C@@H]2OC3(C)CC[C@H]4[C@H](C)CC[C@@H]([C@H]1C)[C@@]24OO3 | 3.24% [at 30.3 µM] (inactive) | –
58 | O=NN(CCO)CCO | 2.96% (inactive) | –
59 | CCOC(=O)C(Cl)Cc1cc(-n2nc(C)n(C(F)F)c2=O)c(F)cc1Cl (stereo not given) | -13.1% (inactive) | –
60 | C[C@H]1O[C@@H](O[C@H]2[C@@H](O)C[C@H](O[C@H]3[C@@H](O)C[C@H](O[C@H]4CC[C@@]5(C)[C@H](CC[C@@H]6[C@@H]5CC[C@]5(C)[C@@H](C7=CC(=O)OC7)CC[C@]65O)C4)O[C@@H]3C)O[C@@H]2C)C[C@H](O)[C@@H]1O | – | 0.073 µM (active)

Row | Compound | activity change, negative = cytotoxicity | Potency
61 | [O-][Br+2]([O-])O | -0.571% [at 30.3 µM] (inactive) | –
62 | C[C@@H]1C[C@@H]([C@H](O)CC2CC(=O)NC(=O)C2)C(=O)[C@@H](C)C1 | – | inactive
63 | Nc1c(Cl)c(F)nc(OCC(=O)O)c1Cl | -4.77% (inactive) | –
64 | OC(Cc1ccccc1Cl)(Cn1[nH]cnc1=S)C1(Cl)CC1 (stereo not given) | -10.3% (inactive) | –
65 | N#CC(C#N)=C(C#N)C#N | 2.62% (inactive) | –
66 | CC1COC(Cn2cncn2)(c2ccc(Oc3ccc(Cl)cc3)cc2Cl)O1 (stereo not given) | 0.102% (inactive) | –
67 | CC1CCCC1 | -1.4% (inactive) | –
68 | COCC(C)N(C(=O)CCl)c1c(C)csc1C (stereo not given) | -4.91% (inactive) | –
69 | N[C@@H](Cc1ccc(Oc2cc(I)c(O)c(I)c2)c(I)c1)C(=O)O | 9.78% [at 30.3 µM] (inactive) | –
70 | CCOc1cc(Oc2ccc(C(F)(F)F)cc2Cl)ccc1[N+](=O)[O-] | – | inactive
71 | CC(Cc1ccccc1)NCCn1cnc2c1c(=O)n(C)c(=O)n2C (stereo not given) | -0.264% (inactive) | –
72 | Cc1ccc([N+](=O)[O-])[c]2c1[O][Hg]2 | – | 15.8 µM (active)
73 | CC1(C)C(C(=O)OC(C#N)c2cccc(Oc3ccccc3)c2)C1(C)C (stereo not given) | – | inactive
74 | C=C(C)C(=O)[O][Sn]([CH2]CCC)([CH2]CCC)[CH2]CCC | – | 3.24 µM (active)
75 | CCCN(CC1CC1)c1c([N+](=O)[O-])cc(C(F)(F)F)cc1[N+](=O)[O-] | -0.48% (inactive) | –
76 | COc1ccc(Cc2nccc3cc(OC)c(OC)cc23)cc1OC | -8.87% [at 30.3 µM] (inactive) | –
77 | COC1=CC(=O)O[C@@H](/C=C/c2ccc3c(c2)OCO3)C1 | 2.27% (inactive) | –
78 | Brc1ccc(Oc2ccc(Br)cc2Br)c(Br)c1 | -1.92% (inactive) | –
79 | CC(C)N1C(=O)N(c2ccccc2)CSC1=NC(C)(C)C | -0.708% (inactive) | –
80 | COC(=O)COc1ccc(Cl)cc1Cl | -13% (inactive) | –
